Bioassay records deposited in PubChem BioAssay by National Center for Advancing Translational Sciences (NCATS).
The entries come from a sample that favours hits as a whole.
aSyn tox rescue – inhibitors of alpha-synuclein toxicity in yeast; AID 1347070; Potency, µM (highest dose often 46.1 µM), hits mostly activators; 94,000 tested, 0.02% active; S. cerevisiae alpha-synuclein toxicity rescue, BacTiter-Glo growth, 24 h; active = well fitted activation curve with a large enough effect; also: 0% is about no effect
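Growth restoration measured by BacTiter-Glo luminescence after 24 hr at 30 deg C; alpha-synuclein yeast, raffinose-pregrown to mid-log, were added at OD600=0.02 in galactose medium onto pinned compounds.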
An asterisk follows results filed as active; i = inactive. Potency is read from the fitted curve at half-maximal effect.

SMILES | aSyn tox rescue
CCc1nn2c(=O)cc(COC(=O)c3ccccc3)nc2s1 | i
Cc1ccc(C2c3[nH]c4ccccc4c3CCN2C(=O)CSCc2ccc(F)cc2)cc1 (configuration not stated) | 16µM*
COc1ccc(N2CCN(C(CNS(=O)(=O)c3ccc(OC)c(C)c3)c3ccco3)CC2)cc1 (configuration not stated) | i
CCc1ccc(NC(=O)c2cc(S(=O)(=O)NC3CCCC3)ccc2F)cc1 | i
COc1ccccc1CNc1ccc(-c2nc(-c3ccco3)no2)cc1[N+](=O)[O-] | i
Cc1cccc(N2CCN(C(=O)C3CCN(S(=O)(=O)c4cn(C)cn4)CC3)CC2)c1C | i
Cc1cccc2sc(N(Cc3cccnc3)C(=O)CCc3ccccc3)nc12 | i
C[C@H](CO)N1C[C@H](C)[C@@H](CN(C)S(=O)(=O)c2ccc(Oc3ccccc3)cc2)OCc2cnnn2CCCC1=O | i
CCOc1ccccc1C(=O)N(Cc1ccc(N(C)C)cc1)Cc1ccco1 | i
Cc1ccc(NC(=O)c2ccc(CN3CC(=O)N4CCCCC4C3=O)cc2)cc1 (configuration not stated) | i
CCN(CC)S(=O)(=O)c1ccc2c(c1)N(CC(=O)Nc1ccc(F)cc1F)C(=O)C1CCCN21 (configuration not stated) | i
CC(C)c1cc(-c2nc(-c3ccc(Cl)cc3)no2)n[nH]1 | i
COc1ccc(F)cc1NC(=O)C1CCN(c2nc(-c3ccc(OC)c(OC)c3)no2)CC1 | i
O=C(CCC1N=C2c3ccccc3N=C(SCc3ccccc3Cl)N2C1=O)NCc1cccs1 (configuration not stated) | i
O=C(Nc1ccc(S(=O)(=O)N2CCCCCC2)cc1)c1cc(=O)c2ccccc2o1 | i
CC(=O)c1nnn(-c2ccc(C)cc2Cl)c1C | i
Cc1ccc(Cl)cc1NC(=O)Nc1nnc(N2CCCC(C)C2)s1 (configuration not stated) | i
Cc1ccc2c(c1)N(C(=O)CCC(=O)NCc1cccc(Cl)c1)CC(C)O2 (configuration not stated) | i
CCCOc1cccc(C(=O)Nc2cccc(-c3nc4ncccc4o3)c2C)c1 | i
COc1ccc(S(=O)(=O)Nc2ccc(F)c(F)c2)cc1C(=O)N1CCOCC1 | i
CCN(c1ccccc1)S(=O)(=O)c1cc(-c2onc(C)c2C)ccc1OC | i
CC(C)c1ccc(Nc2c(-c3ccccc3O)nc3cnccn23)cc1 | 22µM*
Cc1ccc(C2c3[nH]c4ccccc4c3CCN2C(=O)CSc2ccccc2)cc1 (configuration not stated) | 14µM*
Cc1ccc(-n2c(=O)c3c(cnn3C)n(CC(=O)Nc3cccc(Cl)c3)c2=O)cc1 | i
CCC(=O)N1CCc2cc(Br)cc(S(=O)(=O)CCC(=O)NCc3cccc(OC)c3)c21 | i
SMILES | aSyn tox rescue
Fc1ccc2ncc3c(-c4ccccc4)n[nH]c3c2c1 | i
COC(=O)c1cc(Cl)ccc1NC(=O)CSc1ncc(S(=O)(=O)c2ccc(Br)cc2)c(=O)[nH]1 | i
Cc1cccc2sc(N(Cc3cccnc3)C(=O)c3ccco3)nc12 | i
COc1ccc(-c2nc(C)c(CCNC(=O)c3c(F)cccc3F)s2)cc1 | i
CCc1ccc(-c2nc(CS(=O)CC(=O)NCCc3ccc(C)cc3)c(C)o2)cc1 (configuration not stated) | 20µM*
CCCCNC(=O)CCn1c(=O)c2cccn2c2cccnc21 | i
Cc1cc(C)cc(NC(=O)c2ncn(-c3ccccc3)n2)c1 | i
CN1CCN(C2(CNC(=O)c3ccc([N+](=O)[O-])cc3)CCCCC2)CC1 | i
CCOc1ccc(CCNC(=O)c2cc3n(n2)CCCN(Cc2ccc(C)cc2)C3=O)cc1OCC | i
COc1cc(-c2nc3cnccn3c2Nc2ccc(C(C)C)cc2)ccc1O | i
CCOc1ccc(C2c3[nH]c4ccccc4c3CCN2C(=O)CSc2ccccc2)cc1 (configuration not stated) | i
O=S(=O)(/C(=C/c1ccc(C(F)(F)F)cc1)c1nc2ccccc2[nH]1)c1ccccc1 | i
O=C(CSCc1cnn(-c2ccccc2)c1-n1cccc1)NCc1cccc(Cl)c1 | i
CCOc1ccccc1NC(=O)c1cnn2c(C(F)F)cc(-c3ccccc3)nc12 | i
COc1cccc(CNC(=O)CCc2cn(Cc3ccccc3Cl)c3ccccc23)c1 | i
CCOc1ccc(C(=O)N2CC(=O)Nc3ccc(C)cc3C2c2ccc(F)cc2)cc1OCC (configuration not stated) | i
Cc1ccc(NC(=O)c2cc(S(=O)(=O)NC3CCCCCC3)ccc2F)cc1F | 25µM*
COc1ccc(CCNC(=O)c2cc(Nc3ccccc3)nc3ccccc23)cc1OC | i
COc1cc(NC(=O)CN2CCCN(S(=O)(=O)c3ccc(F)cc3)CC2)cc(OC)c1 | i
Cc1ccc(C(C)C)c(OCCSc2nc(-c3ccccc3F)nc3cc(=O)[nH]n23)c1 | i
CCN(CC)CCCNC(=O)c1ccc(Cn2c(SCc3ccccc3)nc3cccnc32)cc1 | i
O=C(NCc1cccs1)c1ccc(CSc2nc3ccncc3n2Cc2ccccc2F)cc1 | i
CN(C)c1ccc(-c2nc(-c3ccco3)no2)cc1[N+](=O)[O-] | i
COc1ccccc1Cn1c(CNS(=O)(=O)c2cccc([N+](=O)[O-])c2)nc2cccnc21 | i
COC(=O)c1scc(-c2ccccc2)c1S(=O)(=O)Nc1cccc(C)c1C | i
SMILES | aSyn tox rescue
Cc1ccccc1-c1noc(-c2cccnc2N2CCN(c3ccccc3)CC2)n1 | i
O=C(Nc1ccccc1C(=O)OCc1cc(=O)n2c3c(sc2n1)CCCC3)c1ccccc1 | i
COc1ccc(-c2nc3cc(NC(=O)Cc4ccc(Cl)cc4)ccc3o2)cc1OC | i
Cc1cc(=O)[nH]c2nnc(SCc3cccc(F)c3)n12 | i
Cc1ccc(COc2ccc3oc(-c4ccccc4)c(C(=O)O)c3c2)cc1 | i
CCc1ccc(C2=NN(CCC(=O)NCCc3ccc(OC)c(OC)c3)C(=O)CC2)cc1 | i
Cc1ccc(S(=O)(=O)Nc2ccc3nc(-c4ccc(F)cc4)oc3c2)cc1 | i
O=C(CCSCc1ccccc1Cl)NCc1ccc(F)cc1Cl | i
COc1ccc(-c2nc(Cn3c(=O)cc(-c4ccccc4)c4c(C)nn(C)c43)c(C)o2)cc1OC | i
Cc1ccn2c(Nc3ccc(C(C)C)cc3)c(-c3cccnc3)nc2c1 | i
O=C(NCc1ccc(Cl)cc1)C1CCN(S(=O)(=O)c2ccc3c(c2)CCCN3C(=O)C2CCC2)CC1 | i
CC(=O)c1ccc(NC(=O)C(Cc2ccccc2)NS(=O)(=O)c2ccc3c(c2)CCC(=O)N3)cc1 (configuration not stated) | i
COc1ccccc1NC(=O)c1c(NCc2ccc(C)o2)sc2c1CCC(C)C2 (configuration not stated) | i
COC(=O)c1ccccc1NC(=O)Cn1c(=O)n(CCCCC(=O)NCc2ccc3c(c2)OCO3)c(=O)c2ccccc21 | i
Cc1ccc(CCNC(=O)CS(=O)Cc2nc(-c3cccs3)oc2C)cc1 (configuration not stated) | i
COc1ccc(-n2c(=O)c3c4c(sc3n(CC(=O)N3CCCCC3C)c2=O)CCC4)c(OC)c1 (configuration not stated) | i
CC(=O)Nc1nonc1-c1nnc(SCC(=O)Nc2ccc(F)cc2F)n1-c1ccccc1 | i
COCc1cc(C)nc2sc3c(c12)NC(c1ccc(NC(C)=O)cc1)N(c1ccc(C)cc1)C3=O (configuration not stated) | i
CCc1ccc(CNC(=O)CCCn2ccc3cc(S(=O)(=O)N4CCCC4)ccc32)cc1 | i
CCOc1ccc(NC(=O)CSc2cn(CC(=O)N3CCCCCC3)c3ccccc23)cc1 | i
O=C(CSc1ncc(S(=O)(=O)c2ccc(Cl)cc2)c(=O)[nH]1)Nc1ccc2c(c1)OCCO2 | i
